Laboratory results as given in the supplement of paper PMC4962491.
± gives the standard deviation of the averaged measurements.

tested on: FaDu; test: mitochondrial oxygen consumption rate normalised to cell number, Z score vs plate DMSO wells; higher = higher oxygen consumption (negative = OCR reduction); settings: 0.4 µM; treatment time 24 h; assay medium: 5 mM glucose, 5 mM pyruvate, 4 mM glutamine
Experimental: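 Secondary screen: FaDu cells were incubated 24 h with the top 130 primary hits at 0.08, 0.4, 2 or 10 uM. Mitochondrial-specific OCR (basal minus antimycin A) was measured on a Seahorse XF96 in medium with 5 mM glucose, 5 mM pyruvate and 4 mM glutamine and normalised to Hoechst cell number. OCR score = (OCR - mean of plate DMSO wells) / SD of plate DMSO wells. Three repeats.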
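Also: compound exposure in DMEM (4 mM L-glutamine, 5 mM glucose), antimycin A injected at 2 µM after the basal reading and its residual OCR subtracted from basal.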

| Compound | mitochondrial oxygen consumption rate normalised |
| --- | --- |
| CCc1c2c(nc3ccc(OC(=O)N4CCC(N5CCCCC5)CC4)cc13)-c1cc3c(c(=O)n1C2)COC(=O)[C@]3(O)CC | 1.67 ± 1.4 |
| O=C(Nc1ccc([N+](=O)[O-])cc1Cl)c1cc(Cl)ccc1O | -0.286 ± 0.41 |
| C[n+]1c2cc(N)ccc2cc2ccc(N)cc21 | -1.94 ± 0.8 |
| COc1cccc2c1C(=O)c1c(O)c3c(c(O)c1C2=O)C[C@@](O)(C(=O)CO)C[C@@H]3O[C@H]1C[C@H](N)[C@@H](O)[C@H](C)O1 | 1.4 ± 1 |
| Cc1cc(=O)[nH]c(=S)[nH]1 | -0.337 ± 0.83 |
| Cc1cc(N)c2ccccc2[n+]1CCCCCCCCCC[n+]1c(C)cc(N)c2ccccc21 | 0.622 ± 0.8 |
| c1ccc2c(c1)CCCC2C1=NCCN1 (stereo not drawn) | -0.536 ± 1.1 |
| CC(COc1ccccc1)NC(C)C(O)c1ccc(O)cc1 (stereo not drawn) | 1.57 ± 0.3 |
| N=C(N)NC(=N)NCCc1ccccc1 | 0.605 ± 0.9 |
| CC(C(O)c1ccc(O)cc1)N1CCC(Cc2ccccc2)CC1 (stereo not drawn) | 0.565 ± 0.59 |
| COc1cc(O)c(C(=O)c2ccccc2)cc1S(=O)(=O)O | 1.17 ± 0.81 |
| Nc1nc(Cl)nc2c1ncn2[C@H]1C[C@H](O)[C@@H](CO)O1 [Cladribine] | 1.11 ± 0.78 |
| CN(C)CCCN1c2ccccc2CCc2ccccc21 | -0.388 ± 0.95 |
| COc1ccc2cc3[n+](cc2c1OC)CCc1cc2c(cc1-3)OCO2 | -0.535 ± 0.76 |
| Clc1ccc(COC(Cn2ccnc2)c2ccc(Cl)cc2Cl)cc1 (stereo not drawn) | 0.994 ± 1.6 |
| C[C@]12CC[C@@H]3c4ccc(O)cc4CC[C@H]3[C@@H]1CC[C@@H]2OC(=O)CCC1CCCC1 | 0.582 ± 0.51 |
| Oc1c(Cl)cc(Cl)c(Cl)c1Cc1c(O)c(Cl)cc(Cl)c1Cl | 1.92 ± 0.93 |
| NS(=O)(=O)c1cc2c(cc1Cl)N=CNS2(=O)=O | 0.722 ± 0.73 |
